Source: PubChem BioAssay AID504773 (Broad Institute, 2011)
Results with a measured potency or affinity are listed apart. The source made the active and inactive calls.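 How the source made its calls: active means polarization signal falls with dose and the fitted half-maximal concentration is at or below ten times the sample's top valid dose; inconclusive means flat curve at 30 to 70% inhibition, or poor fit; inactive means signal rises, flat within 30%, or potency beyond limit.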

Molecular target: Golgi-associated PDZ and coiled-coil motif-containing protein (Homo sapiens) (UniProt Q9HD26)
Assay: potency against CAL PDZ-peptide interaction – biochemical, fluorescence polarization, Cerulean-tagged CAL PDZ, cherry-picks, dose response (AID 504773)
Settings: CAL PDZ-peptide binding, 1 h; series mostly up to 50 µM

SMILES	outcome
CCN(CC)S(=O)(=O)c1ccc2nc(NC(=O)c3ccco3)sc2c1	inactive
O=C(NNC(=O)c1c(F)cccc1F)c1sccc1-n1cccc1	inactive
O=C(C=Cc1ccccc1)c1cc(Br)ccc1O	inactive
COc1ccc(N2CCN(C3CCCN(Cc4ccc(F)cc4)C3)CC2)cc1 (centres undefined)	inactive
O=C(NCc1ccccn1)c1ccc(NS(=O)(=O)c2ccccc2)cc1	inactive
Cn1c(=O)c2c(ncn2CC(=O)Nc2nc(-c3ccccc3Cl)cs2)n(C)c1=O	inactive
Cc1c(NC(=O)CN2CCC(C(N)=O)CC2)cccc1[N+](=O)[O-]	inactive
S=C(NCCc1ccccc1)N1CCn2cccc2C1c1cccnc1 (centres undefined)	inactive
O=C(CCC(=O)N1CCN(c2ccccc2F)CC1)N1CCN(c2ccccc2)CC1	inactive
O=C(Nc1cc(Cl)ccc1N1CCOCC1)c1ccc2c(c1)OCCO2	inactive
CCN(CC)Cc1c(O)ccc2c1O/C(=C\C=C\c1ccccc1)C2=O	inactive
CCOC(=O)c1nc(NCCc2ccccc2)sc1C	inactive
Cc1cc(C)nc(/N=C(\N)N2CCc3ccccc32)n1	inactive
COc1cc(Cl)c(CN2CCCC(CO)(Cc3cccc(Cl)c3)C2)cc1OC (centres undefined)	inactive
CCn1c(=O)c(C(C)=O)c(O)c2ccccc21	inactive
CC1CCC(NC(=O)c2ccc3c(c2)S(=O)(=O)c2ccccc2C3=O)CC1 (centres undefined)	inactive
COc1ccc(C(=O)N2CCCc3ccccc32)cc1Br	inactive
O=C1c2ccccc2C(O)N1c1ccccc1 (centres undefined)	inactive
O=C(O)CCCC(=O)N1N=C(c2ccccc2)CC1c1ccc2c(c1)OCO2 (centres undefined)	inactive
CC(C)c1ccc(CNC(=O)C(=O)NCCCn2ccnc2)cc1	inactive
COc1ccc(CSc2ncnc3sccc23)cc1F	inactive
CC(=O)c1ccc(S(=O)(=O)N2CCN(c3ccccc3F)CC2)cc1	inactive
COc1ccc(S(=O)(=O)N2CCOCC2)cc1NC(=O)CN1CCCCCC1	inactive
Cc1ccc(CN(C(=O)c2ccco2)C(C(=O)NC2CCCC2)c2cccnc2)cc1 (centres undefined)	inactive
COc1ccc(Oc2nc3c(c(=O)n(C)c(=O)n3C)n2C)cc1	inactive

SMILES	outcome
CN1CCN(c2ccccc2NC(=O)c2ccc(N3CCCC3)c([N+](=O)[O-])c2)CC1	inactive
O=C(O)c1ccc(S(=O)(=O)c2ccc3c(c2)C(=O)N(c2ccccc2[N+](=O)[O-])C3=O)cc1	inactive
O=C(O)c1cccc(Nc2ccc([N+](=O)[O-])cn2)c1	inactive
O=C(NC(=S)NCCCN1CCOCC1)c1ccc(Br)cc1	inactive
Cc1nn(C)c(C)c1S(=O)(=O)N1CCC(CO)(CC2CCCCO2)CC1 (centres undefined)	inactive
COc1ccc(Cl)cc1C(=O)Nc1ccc2c(c1)OCCO2	inactive
Cc1cccc(-n2nc(C)c3c2NC2=C(C(=O)CCC2)C3c2ccccn2)c1 (centres undefined)	inactive
CCOC(=O)CCC(=O)Nc1ccc(S(=O)(=O)N2CCC(C)CC2)cc1	inactive
C/C(=C/c1ccccc1)C(=O)N1CCN(c2ccccc2)CC1	inactive
O=C(Nc1cccc(F)c1)c1ccco1	inactive
CCOc1ccc(NC(=O)c2nsc(Cl)c2Cl)cc1	inactive
C(=N\N1CCOCC1)/c1nc(-c2ccccc2)n2ccccc12	inactive
O=[N+]([O-])c1ccccc1/C=N/Nc1nc(N2CCCC2)nc(N2CCCC2)n1	inactive
CC12CCC(C(=O)N(CCCN3CCN(Cc4ccccc4)CC3)C1=O)C2(C)C (centres undefined)	inactive
COc1ccc(/C=C2\N=C(c3ccc(C)cc3)OC2=O)cc1	inactive
COc1ccc(OC)c(S(=O)(=O)NCCCn2ccnc2)c1	inactive
CC1CCC(NC(=O)C2CCN(c3cnccn3)CC2)CC1 (centres undefined)	inactive
CC(=O)N1N=C(c2ccccc2)CC1c1ccccc1 (centres undefined)	inactive
O=C(c1c(Cl)cccc1Cl)N1CCCCCC1	inactive
CCn1ncc(Br)c1C(=O)Nc1cccc(F)c1	inactive
Cc1ccc(Cl)c2c(N=Nc3ccccc3)c(O)[nH]c12	inactive
Cc1c(Cl)c(C(F)(F)F)nn1CC(=O)NCc1ccco1	inactive
CC(NS(=O)(=O)c1ccc(Cl)c(Cl)c1)C(=O)OCC(=O)Nc1ccc2c(c1)OCO2 (centres undefined)	inactive
O=C1c2ccccc2C(=O)N1CSc1nnnn1-c1ccccc1	inactive
O=C(CCN1C(=O)c2ccccc2C1=O)CN1CCOCC1	inactive

SMILES	outcome
CCOC(=O)N1CCN(Cc2nc3c(c(=O)n(C)c(=O)n3C)n2Cc2cccc(C)c2)CC1	inactive
C/C(=N\NC(=O)c1cc(-c2ccc(C)s2)nc2ccccc12)c1cccnc1	inactive
COc1cccc(NC(=O)N2CCCCCC2)c1	inactive
Cc1cccc(Nc2nc(-c3ccc(F)cc3)cs2)n1	inactive
CN(c1nc(-c2ccc(Br)cc2)cs1)C1CCS(=O)(=O)C1 (centres undefined)	inactive
O=C(COC(=O)c1ccc(Cl)nc1)Nc1ccc(N2CCCCC2)cc1	inactive
CCN(CC)CCC(=O)N1c2ccccc2CCc2ccc(NC(=O)OC(C)C)cc21	inactive
CCN(CCCn1c(=S)[nH]c2ccc(N3CCOCC3)cc2c1=O)c1ccccc1	inactive
CCCc1cc2c(cc1NC(=O)c1ccco1)OCO2	inactive
Cc1ccc(-n2c(SCC(N)=O)nnc2-c2ccco2)cc1	inactive
Cc1ccc(NC(=O)CN(C)C(=S)NC2CC2)cc1	inactive
CN(C(=O)CC1C(=O)NCCN1CC(c1ccccc1)c1ccccc1)C(C1CC1)C1CC1 (centres undefined)	inactive
CCc1noc(C)c1C(=O)N1CCCC(CCC(=O)NCc2ccc(F)c(F)c2)C1 (centres undefined)	inactive
CCCOc1ccc(S(=O)(=O)Nc2ccccn2)c2ccccc12	inactive
O=[N+]([O-])c1ccccc1S(=O)(=O)NC1CCCCCCC1	inactive
Cc1cccc(C(=O)Nc2nnc(COc3ccccc3)s2)c1	inactive
COc1ccc(OC)c(NC(=O)CS(=O)(=O)Cc2ccccc2)c1	inactive
CC(O)CNCCCOc1cccc(Oc2ccccc2)c1 (centres undefined)	inactive
Cc1cc(C(=O)CN2CCCC2)c(C)n1-c1ccc(Cl)cc1	inactive
CCCCC(CCC(=O)Nc1nccs1)C(=O)O (centres undefined)	inactive
CC(C)n1cc(C(=O)N2CCCC(N3CCN(c4ccc(F)cc4)CC3)C2)cn1 (centres undefined)	inactive
COc1ccc(C2/C(=C(/O)c3ccc(C)cc3)C(=O)C(=O)N2C)c(OC)c1 (centres undefined)	inactive
O=C(NNC(=S)NC(=O)c1ccc(Br)cc1)c1ccc([N+](=O)[O-])cc1	inactive
CCOC(=O)c1c(CN2CCOCC2)oc2ccc(OC(C)=O)cc12	inactive
